Test [1] in a line: antimalarial activity against Dd2 strain (AID 2302;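 active = growth inhibition above 50% at the single 2 µM test dose, taken to imply half-maximal potency below 2 µM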;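 also: 0% = DMSO untreated growth and 100% = chloroquine plus artemisinin killed control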). As to conditions: P. falciparum Dd2 in RBCs, LDH growth readout, 72 h; at 2 µM; stronger effect = higher value.
Test [2] in a line: HepG2 cytotoxicity, primary screen, cytotoxicity control for P. falciparum antimalarial project, cell-based, ATP luminescence (AID 2303;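 active = inhibition above 50%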;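 also: 0% = DMSO wells and 100% = digitonin-killed cells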). As to conditions: HepG2 viability, 24-48 h, at 10 µM, stronger effect = higher value.
Test [3] has as its target L-lactate dehydrogenase (Plasmodium falciparum (isolate CDC / Honduras)) (UniProt Q27743). In words: PfLDH activity inhibition – cell lysate, 3D7 strain, counter-screen for P. falciparum growth inhibition project (AID 2304).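 Also: 0% = vehicle and 100% = reference inhibitor.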 As to conditions: P. falciparum 3D7 crude extract, LDH APAD/NBT absorbance; at 2 µM; stronger effect = higher value.
Test [4] in a line: inhibition of 3D7 malaria parasite growth – strain 3D7 (AID 2306).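 Also: 0% = DMSO wells and 100% = chloroquine plus artemisinin control wells.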 As to conditions: P. falciparum 3D7 erythrocytic growth, LDH absorbance, 72 h; at 2 µM; stronger effect = higher value.
Test [5] has as its target Calcium-dependent protein kinase 1 (Plasmodium falciparum (isolate 3D7)) (UniProt P62344). In words: PfCDPK1 kinase inhibitors, biochemical, TCAMS library (AID 1159585; cut-off not given, nearly all actives have IC50 up to about 0.98 µM;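 also: inhibitors leave more ATP so luminescence rises with inhibition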). The conditions noted are these: recombinant PfCDPK1, Kinase-Glo ATP depletion luminescence.
Test [6] deals with Plasmodium falciparum protein kinase 6 (PK6, PF3D7_1337100) (UniProt Q8IDW1). In words: PfPK6 kinase inhibitors, biochemical, TCAMS library (AID 1159586). The conditions noted are these: recombinant PfPK6, Kinase-Glo ATP depletion luminescence.
Plasmodium falciparum protein kinase 6 (PK6, PF3D7_1337100), sequence (Q8IDW1 1-305): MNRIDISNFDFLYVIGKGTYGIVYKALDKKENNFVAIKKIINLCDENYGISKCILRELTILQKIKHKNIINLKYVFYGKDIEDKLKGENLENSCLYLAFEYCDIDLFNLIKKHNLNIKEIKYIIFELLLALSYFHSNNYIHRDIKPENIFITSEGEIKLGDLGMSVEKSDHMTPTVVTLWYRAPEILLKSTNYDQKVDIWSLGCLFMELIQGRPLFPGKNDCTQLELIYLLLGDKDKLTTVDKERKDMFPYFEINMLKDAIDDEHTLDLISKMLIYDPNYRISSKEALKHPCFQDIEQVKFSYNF
Test [7] addresses Protein kinase 7 (PK7), Plasmodium falciparum 3D7 (PF3D7_0213400) (UniProt Q7YTF7). In words: inhibition of Plasmodium PK7 catalytic activity – biochemical, TCAMS antimalarial set, Kinase-Glo luminescence (AID 1159587). The conditions noted are these: recombinant PfPK7, Kinase-Glo ATP depletion luminescence.
For test [8], the target named is Calcium-dependent protein kinase 4 (Plasmodium falciparum (isolate 3D7)) (UniProt Q8IBS5). Put plainly: PfCDPK4 kinase inhibitors, biochemical, TCAMS library (AID 1159588; cut-off not given, nearly all actives have IC50 up to about 0.91 µM). As to conditions: recombinant PfCDPK4, Kinase-Glo ATP depletion luminescence.
Calcium-dependent protein kinase 4 (Plasmodium falciparum (isolate 3D7)), sequence (Q8IBS5 whole entry, looked up): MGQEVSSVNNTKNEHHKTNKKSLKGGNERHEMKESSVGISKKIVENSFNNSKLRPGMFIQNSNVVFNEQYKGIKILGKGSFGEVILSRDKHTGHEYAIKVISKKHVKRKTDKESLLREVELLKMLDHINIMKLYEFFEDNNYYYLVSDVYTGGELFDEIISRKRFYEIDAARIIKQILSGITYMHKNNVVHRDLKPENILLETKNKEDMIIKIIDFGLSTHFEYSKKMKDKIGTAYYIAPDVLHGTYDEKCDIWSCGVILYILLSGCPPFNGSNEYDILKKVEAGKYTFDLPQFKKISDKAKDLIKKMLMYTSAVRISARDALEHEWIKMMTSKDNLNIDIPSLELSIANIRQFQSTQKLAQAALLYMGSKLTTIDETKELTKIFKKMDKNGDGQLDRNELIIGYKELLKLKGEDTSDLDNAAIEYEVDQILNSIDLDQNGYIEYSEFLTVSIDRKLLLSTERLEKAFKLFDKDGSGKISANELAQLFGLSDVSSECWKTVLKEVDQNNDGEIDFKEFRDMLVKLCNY

Molecules are shown by their SMILES. A number with no mark means an inactive call. For part of these data: Measured potencies and affinities stand elsewhere. Activity calls are given as the source filed them. Unless noted, no rule for the calls is given here.

Calcium-dependent protein kinase 1 (Plasmodium falciparum (isolate 3D7)), sequence (P62344 whole entry, looked up): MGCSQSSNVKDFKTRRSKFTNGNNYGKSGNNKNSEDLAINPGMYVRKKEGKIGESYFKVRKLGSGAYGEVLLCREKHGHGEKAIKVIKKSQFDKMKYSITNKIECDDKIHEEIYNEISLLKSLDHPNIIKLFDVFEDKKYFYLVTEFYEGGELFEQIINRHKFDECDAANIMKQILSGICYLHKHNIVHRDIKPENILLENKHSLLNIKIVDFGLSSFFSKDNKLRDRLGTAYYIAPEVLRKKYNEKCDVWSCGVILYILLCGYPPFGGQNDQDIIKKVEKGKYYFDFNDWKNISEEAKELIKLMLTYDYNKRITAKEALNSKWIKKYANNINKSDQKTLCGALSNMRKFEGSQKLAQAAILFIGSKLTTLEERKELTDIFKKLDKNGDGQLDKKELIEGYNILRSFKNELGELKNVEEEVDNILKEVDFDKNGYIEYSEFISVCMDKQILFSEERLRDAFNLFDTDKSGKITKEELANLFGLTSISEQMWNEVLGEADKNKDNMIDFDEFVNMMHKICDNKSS
L-lactate dehydrogenase (Plasmodium falciparum (isolate CDC / Honduras)), sequence (Q27743 whole entry, looked up): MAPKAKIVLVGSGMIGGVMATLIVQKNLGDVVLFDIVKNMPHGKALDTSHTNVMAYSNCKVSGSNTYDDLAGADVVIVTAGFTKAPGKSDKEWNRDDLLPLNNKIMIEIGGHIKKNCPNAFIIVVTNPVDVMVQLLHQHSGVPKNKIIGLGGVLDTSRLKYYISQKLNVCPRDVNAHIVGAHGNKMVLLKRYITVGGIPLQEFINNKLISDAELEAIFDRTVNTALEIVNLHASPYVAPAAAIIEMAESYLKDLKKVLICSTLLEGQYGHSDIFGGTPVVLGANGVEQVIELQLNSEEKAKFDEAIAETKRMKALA
Protein kinase 7 (PK7), Plasmodium falciparum 3D7 (PF3D7_0213400), sequence (Q7YTF7 1-343): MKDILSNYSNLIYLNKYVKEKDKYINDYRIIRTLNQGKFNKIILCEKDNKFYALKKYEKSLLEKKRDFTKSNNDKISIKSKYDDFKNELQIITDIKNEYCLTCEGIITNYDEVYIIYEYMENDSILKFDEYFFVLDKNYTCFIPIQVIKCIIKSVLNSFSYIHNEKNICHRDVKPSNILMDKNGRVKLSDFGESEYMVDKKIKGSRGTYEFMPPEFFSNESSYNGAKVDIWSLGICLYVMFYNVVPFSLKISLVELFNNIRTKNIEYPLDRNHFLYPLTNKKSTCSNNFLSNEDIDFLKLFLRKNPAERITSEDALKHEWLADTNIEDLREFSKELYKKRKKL

As for `O=C(N[C@H](Cc1ccc(Cl)cc1)C(=O)N1CCN(c2ccnc3cc(Cl)ccc23)CC1)[C@H]1Cc2ccccc2CN1`, the growth inhibition is 41% in test [1] and 85% (active) in test [4]. Further, the results for the inhibition in test [2] and in test [3] were 16% and 5%, respectively. Besides, the outcome in test [5], in test [6], in test [7] and in test [8] was inactive.

Regarding `Cc1ccc(-n2cc(CNCCCn3ccnc3)c(-c3cccc(C)c3)n2)cc1`, the growth inhibition in test [1] was 36%; in test [4], 99% (active). For the same compound, the inhibition in test [2] is 9%; in test [3], -2%. For the same compound, the outcome in test [5], in test [6], in test [7] and in test [8] was inactive.

For `Cc1cc(N2CCN(C)CC2)nc2ccc(NC(=O)c3cccc(N(C)C)c3)cc12`, the growth inhibition in test [1] is 23%; in test [4], 85% (active). Besides, the inhibition in test [2] was 9%; in test [3] it was 4%. For the same compound, the result in test [5], in test [6], in test [7] and in test [8] was inactive.

For `CC(C)(C)c1ccc(NC(=O)c2ccc(CN3CCCN(Cc4cccc(C#N)c4)CC3)cc2)cc1`, the growth inhibition is 12% in test [1] and 99% (active) in test [4]. In addition, the inhibition in test [2] was 54% (active); in test [3], -5%. For the same compound, the outcome in test [5], in test [6], in test [7] and in test [8] was inactive.

In the case of `CCN(CC)C(=NCCCCCCCCN=C(/N=C(/N)Nc1ccc(Cl)cc1)N(CC)CC)/N=C(/N)Nc1ccc(Cl)cc1`, the growth inhibition in test [1] was 94% (active); in test [4], 99% (active). Besides, the results for the inhibition in test [2] and in test [3] were 10% and -3%, respectively. For the same compound, the outcome in test [5], in test [6], in test [7] and in test [8] was inactive.

With `CCCNc1ccc(-c2cc(C(N)=O)c3[nH]cc(C4CCN(S(=O)(=O)CC)CC4)c3c2)cn1`, the results for the growth inhibition in test [1] and in test [4] were 42% and 99% (active), respectively. For the same compound, the inhibition in test [2] was 6%; in test [3] it was -1%. Further, the result in test [5], in test [6], in test [7] and in test [8] was inactive.

On to `COc1ccc2ncc(F)c(CCN3[C@@H]4CC[C@H]3CC(NCc3ccc5c(c3)OCCO5)C4)c2n1` (some centres undefined), for which the growth inhibition was 35% in test [1] and 102% (active) in test [4]. Further, the results for the inhibition in test [2] and in test [3] were 27% and -5%, respectively. Besides, the result in test [5], in test [6], in test [7] and in test [8] was inactive.

For `COc1ccc2c(c1)S(=O)(=O)N=C(N1CCCC1c1ccc(Cl)c(Cl)c1)N2C` (centres undefined), the growth inhibition was 19% in test [1] and 89% (active) in test [4]. The inhibition in test [2] is -2%; in test [3] it was 0%. Further, the result in test [5], in test [6], in test [7] and in test [8] was inactive.

Turning to `Fc1ccc2nc(-c3cccc(-c4ccc(CNCc5ccccc5)cc4)c3)[nH]c2c1`, the growth inhibition in test [1] was 89% (active); in test [4], 102% (active). Besides, the inhibition in test [2] was 27%; in test [3], -1%. Also, the outcome in test [5], in test [6], in test [7] and in test [8] was inactive.

On to `OC(CNCc1ccccc1Oc1ccccc1)c1cc(Br)cs1` (centres undefined), for which the growth inhibition was 79% (active) in test [1] and 94% (active) in test [4]. Moreover, the inhibition was -13% in test [2] and -4% in test [3]. Further, the outcome in test [5], in test [6], in test [7] and in test [8] was inactive.

Regarding `CN(C)c1ccc(C(c2ccc(N(C)C)cc2)c2cc([N+](=O)[O-])ccc2Cl)cc1`, the growth inhibition was 67% (active) in test [1] and 96% (active) in test [4]. In addition, the inhibition is 0% in test [2] and 7% in test [3]. Further, the outcome in test [5], in test [6], in test [7] and in test [8] was inactive.

As to `Cc1[nH]c(C)c(-c2ccc(/C=C/c3ccccn3)cc2)c(=O)c1Cl`, the growth inhibition in test [1] was 96% (active); in test [4], 97% (active). The inhibition was -9% in test [2] and -2% in test [3]. Also, the result in test [5], in test [6], in test [7] and in test [8] was inactive.

With `NC1=NC(c2ccccc2)(c2ccccc2)C(=O)N1Cc1ccc(-c2ccncc2)cc1`, the growth inhibition in test [1] was 74% (active); in test [4], 96% (active). Besides, the inhibition in test [2] was 20%; in test [3], 5%. Also, the outcome in test [5], in test [6], in test [7] and in test [8] was inactive.

`N#Cc1ccc(CN2CCC(Oc3ccc(NC(=O)c4ccco4)cc3Cl)C2)cc1` (centres undefined): the growth inhibition in test [1] and in test [4] was 95% (active) each time. The inhibition in test [2] is 13%; in test [3] it was -2%. The outcome in test [5], in test [6], in test [7] and in test [8] was inactive.

For the compound `Fc1cc(Cl)ccc1Nc1ccnc2cc(I)ccc12`, the values for the growth inhibition in test [1] and in test [4] were 10% and 90% (active), respectively. The inhibition in test [2] was 11%; in test [3] it was -1%. Besides, the outcome in test [5], in test [6], in test [7] and in test [8] was inactive.

Take `Cc1cc(NC(=O)c2ccc(S(=O)(=O)N(Cc3ccccc3)C(C)C)cc2)no1`: the values for the growth inhibition in test [1] and in test [4] were 67% (active) and 87% (active), respectively. In addition, the inhibition in test [2] was -6%; in test [3], -1%. Moreover, the outcome in test [5], in test [6], in test [7] and in test [8] was inactive.

Consider `Cc1ccc2cc(NCCCCCCCCON3C(N)=NC(N)=NC34CCCCC4)ccc2n1`, for which the results for the growth inhibition in test [1] and in test [4] were 80% (active) and 92% (active), respectively. Moreover, the inhibition in test [2] was 15%; in test [3], 3%. Also, the result in test [5], in test [6], in test [7] and in test [8] was inactive.

Turning to `Cc1cc(F)ccc1Nc1nc(N(C)c2ccccc2)c2cc(OCCN(C)C)ccc2n1`, the growth inhibition in test [1] was 55% (active); in test [4], 94% (active). Further, the values for the inhibition in test [2] and in test [3] were 37% and 3%, respectively. The outcome in test [5], in test [6], in test [7] and in test [8] was inactive.

These data come from PubChem BioAssay.
